Measured values as given in PubChem BioAssay AID1159580 (chemical genetic matrix, 2015).
Screen size: about 5,500 compounds; about 2,000 (36%) were called active. Roughly 18% stayed inconclusive and do not appear here. Rule as the data show it: active = normalized growth mostly below about 0.91 (no sharp cut-off); inconclusive = no clear call, values can overlap the other calls; inactive = mostly above about 0.92. This is one part of the list.

Test: chemical genetic growth profiling, strain panel (AID 1159580);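 also: tested at 20 µM; growth read once vehicle control cultures reached saturation at 30 °C; 1 = growth at the plate median or of vehicle wells; lower values mean less growth of the strain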
Conditions: growth OD

Measured: normalized growth

O=C(Oc1cc(OC(=O)c2ccccc2)c2c(c1)O[C@H](c1ccc(OC(=O)c3ccccc3)c(OC(=O)c3ccccc3)c1)[C@@H](OC(=O)c1ccccc1)C2)c1ccccc1
inactive: S. cerevisiae deletion strains, locus YAL021C, strain ccr4, hits give low values 1.01 | S. cerevisiae deletion strains, locus YAL026C, strain drs2, hits give low values 0.998 | S. cerevisiae deletion strains, locus YAL030W, strain snc1, hits give low values 0.991 | S. cerevisiae deletion strains, locus YBL061C, strain skt5, hits give low values 0.99 | S. cerevisiae deletion strains, locus YBR009C, strain hhf1, hits give low values 0.982 | S. cerevisiae deletion strains, locus YBR021W, strain FUR4, hits give low values 1.07 | S. cerevisiae deletion strains, locus YBR023C, strain chs3, hits give low values 0.999 | S. cerevisiae deletion strains, locus YBR171W, strain sec66, hits give low values 0.997 | S. cerevisiae deletion strains, locus YBR229C, strain ROT2, hits give low values 1.04 | S. cerevisiae deletion strains, locus YBR231C, strain swc5, hits give low values 0.99 | S. cerevisiae deletion strains, locus YBR279W, strain paf1, hits give low values 1 | S. cerevisiae deletion strains, locus YCL011C, strain gbp2, hits give low values 0.987 | S. cerevisiae deletion strains, locus YCL016C, strain dcc1, hits give low values 0.994 | S. cerevisiae deletion strains, locus YCL029C, strain bik1, hits give low values 1.05 | S. cerevisiae deletion strains, locus YCL061C, strain MRC1, hits give low values 0.999 | S. cerevisiae deletion strains, locus YCL069W, strain vba3, hits give low values 1 | S. cerevisiae deletion strains, locus YCR088W, strain abp1, hits give low values 0.993 | S. cerevisiae deletion strains, locus YDL005C, strain med2, hits give low values 0.991 | S. cerevisiae deletion strains, locus YDL035C, strain GPR1, hits give low values 1.04 | S. cerevisiae deletion strains, locus YDL040C, strain nat1, hits give low values 0.991 | S. cerevisiae deletion strains, locus YDL074C, strain BRE1, hits give low values 1.14 | S. cerevisiae deletion strains, locus YDL101C, strain DUN1, hits give low values 1.05 | S. cerevisiae deletion strains, locus YDL185W, strain tfp1, hits give low values 1.06 | S. cerevisiae deletion strains, locus YDL192W, strain arf1, hits give low values 1.07 | S. cerevisiae deletion strains, locus YDR001C, strain nth1, hits give low values 0.994 | S. cerevisiae deletion strains, locus YDR069C, strain doa4, hits give low values 0.986 | S. cerevisiae deletion strains, locus YDR101C, strain arx1, hits give low values 1.03 | S. cerevisiae deletion strains, locus YDR137W, strain rgp1, hits give low values 1.03 | S. cerevisiae deletion strains, locus YDR159W, strain sac3, hits give low values 0.999 | S. cerevisiae deletion strains, locus YDR162C, strain NBP2, hits give low values 1.03 | S. cerevisiae deletion strains, locus YDR195W, strain ref2 0.953 | S. cerevisiae deletion strains, locus YDR297W, strain sur2, hits give low values 1 | S. cerevisiae deletion strains, locus YDR318W, strain mcm21, hits give low values 1.04 | S. cerevisiae deletion strains, locus YDR334W, strain swr1, hits give low values 0.992 | S. cerevisiae deletion strains, locus YDR335W, strain msn5, hits give low values 0.999 | S. cerevisiae deletion strains, locus YDR388W, hits give low values 1.04 | S. cerevisiae deletion strains, locus YDR392W, strain spt3, hits give low values 0.927 | S. cerevisiae deletion strains, locus YDR502C, strain sam2, hits give low values 1.06 | S. cerevisiae deletion strains, locus YEL003W, strain gim4, hits give low values 0.994 | S. cerevisiae deletion strains, locus YEL037C, strain rad23, hits give low values 0.991 | S. cerevisiae deletion strains, locus YEL061C, strain CIN8 (second series), hits give low values 0.999 | S. cerevisiae deletion strains, locus YEL061C, strain CIN8, hits give low values 1.02 | S. cerevisiae deletion strains, locus YER015W, strain faa2, hits give low values 0.987 | S. cerevisiae deletion strains, locus YER016W, strain bim1, hits give low values 0.991 | S. cerevisiae deletion strains, locus YER110C, hits give low values 1.06 | S. cerevisiae deletion strains, locus YER111C, strain swi4, hits give low values 0.999 | S. cerevisiae deletion strains, locus YER155C, strain BEM2 (second series), hits give low values 0.993 | S. cerevisiae deletion strains, locus YER155C, strain BEM2, hits give low values 1.04 | S. cerevisiae deletion strains, locus YER167W, strain BCK2, hits give low values 1.03 | S. cerevisiae deletion strains, locus YFR010W, strain ubp6, hits give low values 0.993 | S. cerevisiae deletion strains, locus YGL078C, strain dbp3, hits give low values 1.04 | S. cerevisiae deletion strains, locus YGL086W, strain mad1, hits give low values 1.04 | S. cerevisiae deletion strains, locus YGL167C, strain pmr1, hits give low values 0.993 | S. cerevisiae deletion strains, locus YGL173C, strain kem1, hits give low values 0.998 | S. cerevisiae deletion strains, locus YGL227W, strain vid30, hits give low values 0.982 | S. cerevisiae deletion strains, locus YGL240W, strain doc1, hits give low values 0.977 | S. cerevisiae deletion strains, locus YGL248W, strain PDE1, hits give low values 1.08 | S. cerevisiae deletion strains, locus YGL253W, strain hxk2, hits give low values 1 | S. cerevisiae deletion strains, locus YGR135W, strain pre9, hits give low values 1.09 | S. cerevisiae deletion strains, locus YGR252W, strain gcn5, hits give low values 1.17 | S. cerevisiae deletion strains, locus YHR013C, strain ard1, hits give low values 0.958 | S. cerevisiae deletion strains, locus YHR027C, strain rpn1, hits give low values 1 | S. cerevisiae deletion strains, locus YHR079C, strain IRE1 (second series), hits give low values 1.05 | S. cerevisiae deletion strains, locus YHR094C, strain hxt1, hits give low values 1.03 | S. cerevisiae deletion strains, locus YHR129C, strain ARP1, hits give low values 1.05 | S. cerevisiae deletion strains, locus YHR142W, strain chs7, hits give low values 1.03 | S. cerevisiae deletion strains, locus YHR200W, strain rpn10, hits give low values 1.05 | S. cerevisiae deletion strains, locus YIL066C, strain RNR3, hits give low values 1.05 | S. cerevisiae deletion strains, locus YIL073C, strain SPO22, hits give low values 1.16 | S. cerevisiae deletion strains, locus YIL125W, strain kgd1, hits give low values 1.02 | S. cerevisiae deletion strains, locus YIR030C, strain dcg1, hits give low values 1.03 | S. cerevisiae deletion strains, locus YJL092W, strain hpr5, hits give low values 0.993 | S. cerevisiae deletion strains, locus YJL095W, strain BCK1 (second series), hits give low values 0.998 | S. cerevisiae deletion strains, locus YJL095W, strain BCK1, hits give low values 1.12 | S. cerevisiae deletion strains, locus YJL115W, strain asf1, hits give low values 0.984 | S. cerevisiae deletion strains, locus YJL129C, strain trk1, hits give low values 0.999 | S. cerevisiae deletion strains, locus YJL134W, strain LCB3, hits give low values 1.03 | S. cerevisiae deletion strains, locus YJL154C, strain vps35, hits give low values 0.997 | S. cerevisiae deletion strains, locus YJL164C, strain tpk1, hits give low values 0.974 | S. cerevisiae deletion strains, locus YJL166W, strain qcr8, hits give low values 0.986 | S. cerevisiae deletion strains, locus YJL168C, strain set2, hits give low values 1.06 | S. cerevisiae deletion strains, locus YJL187C, strain SWE1 (second series), hits give low values 1.07 | S. cerevisiae deletion strains, locus YJL187C, strain SWE1, hits give low values 1 | S. cerevisiae deletion strains, locus YJR075W, strain HOC1, hits give low values 1.05 | S. cerevisiae deletion strains, locus YKL009W, strain mrt4, hits give low values 1.05 | S. cerevisiae deletion strains, locus YKL068W, hits give low values 1.02 | S. cerevisiae deletion strains, locus YKL085W, strain MDH1 (second series), hits give low values 1.01 | S. cerevisiae deletion strains, locus YKL085W, strain MDH1, hits give low values 1.01 | S. cerevisiae deletion strains, locus YKL160W, strain elf1, hits give low values 1.01 | S. cerevisiae deletion strains, locus YKL190W, strain CNB1, hits give low values 0.999 | S. cerevisiae deletion strains, locus YKR001C, strain vps1, hits give low values 1.08 | S. cerevisiae deletion strains, locus YKR026C, strain gcn3, hits give low values 0.968 | S. cerevisiae deletion strains, locus YKR091W, strain srl3, hits give low values 0.996 | S. cerevisiae deletion strains, locus YLL001W, strain dnm1, hits give low values 1.01 | S. cerevisiae deletion strains, locus YLL026W, hits give low values 0.985 | S. cerevisiae deletion strains, locus YLL041C, strain sdh2, hits give low values 1 | S. cerevisiae deletion strains, locus YLR027C, strain aat2, hits give low values 0.995 | S. cerevisiae deletion strains, locus YLR039C, strain RIC1, hits give low values 1.24 | S. cerevisiae deletion strains, locus YLR058C, strain SHM2, hits give low values 1.04 | S. cerevisiae deletion strains, locus YLR102C, strain apc9, hits give low values 1.03 | S. cerevisiae deletion strains, locus YLR221C, strain rsa3, hits give low values 1 | S. cerevisiae deletion strains, locus YLR258W, strain gsy2, hits give low values 0.993 | S. cerevisiae deletion strains, locus YLR262C, strain YPT6 (second series), hits give low values 0.993 | S. cerevisiae deletion strains, locus YLR268W, strain sec22, hits give low values 1.04 | S. cerevisiae deletion strains, locus YLR320W, strain mms22, hits give low values 0.975 | S. cerevisiae deletion strains, locus YLR330W, strain CHS5, hits give low values 1.04 | S. cerevisiae deletion strains, locus YLR342W, strain FKS1 (second series), hits give low values 1.06 | S. cerevisiae deletion strains, locus YLR342W, strain FKS1, hits give low values 0.989 | S. cerevisiae deletion strains, locus YLR357W, strain rsc2, hits give low values 0.979 | S. cerevisiae deletion strains, locus YLR370C, strain arc18, hits give low values 0.999 | S. cerevisiae deletion strains, locus YLR371W, strain rom2, hits give low values 1.08 | S. cerevisiae deletion strains, locus YLR384C, strain iki3, hits give low values 1.01 | S. cerevisiae deletion strains, locus YLR418C, strain cdc73, hits give low values 1.15 | S. cerevisiae deletion strains, locus YML016C, strain PPZ1, hits give low values 1.02 | S. cerevisiae deletion strains, locus YML032C, strain rad52, hits give low values 1.04 | S. cerevisiae deletion strains, locus YML120C, strain ndi1, hits give low values 1.01 | S. cerevisiae deletion strains, locus YML124C, strain tub3, hits give low values 1.03 | S. cerevisiae deletion strains, locus YMR058W, strain fet3, hits give low values 0.999 | S. cerevisiae deletion strains, locus YMR078C, strain ctf18, hits give low values 1.04 | S. cerevisiae deletion strains, locus YMR125W, strain sto1, hits give low values 0.978 | S. cerevisiae deletion strains, locus YMR129W, hits give low values 0.997 | S. cerevisiae deletion strains, locus YMR205C, strain PFK2, hits give low values 0.973 | S. cerevisiae deletion strains, locus YMR223W, strain ubp8, hits give low values 1.06 | S. cerevisiae deletion strains, locus YMR231W, strain pep5, hits give low values 0.998 | S. cerevisiae deletion strains, locus YMR307W, strain GAS1, hits give low values 1.16 | S. cerevisiae deletion strains, locus YNL067W, strain RPL9B, hits give low values 0.984 | S. cerevisiae deletion strains, locus YNL071W, strain lat1, hits give low values 1.01 | S. cerevisiae deletion strains, locus YNL128W, strain TEP1, hits give low values 0.999 | S. cerevisiae deletion strains, locus YNL209W, strain ssb2, hits give low values 1 | S. cerevisiae deletion strains, locus YNL233W, strain BNI4, hits give low values 1.07 | S. cerevisiae deletion strains, locus YNL248C, strain rpa49, hits give low values 1.01 | S. cerevisiae deletion strains, locus YNL250W, strain rad50, hits give low values 1.05 | S. cerevisiae deletion strains, locus YNL271C, strain bni1, hits give low values 1.03 | S. cerevisiae deletion strains, locus YNL298W, strain CLA4, hits give low values 1.04 | S. cerevisiae deletion strains, locus YNL307C, strain MCK1, hits give low values 1.06 | S. cerevisiae deletion strains, locus YNL322C, strain KRE1 (second series), hits give low values 0.985 | S. cerevisiae deletion strains, locus YNR049C, strain mso1, hits give low values 0.991 | S. cerevisiae deletion strains, locus YNR052C, strain pop2, hits give low values 1.06 | S. cerevisiae deletion strains, locus YOL006C, strain TOP1, hits give low values 1.32 | S. cerevisiae deletion strains, locus YOL012C, strain htz1 1.34 | S. cerevisiae deletion strains, locus YOL147C, strain pex11, hits give low values 1.03 | S. cerevisiae deletion strains, locus YOR001W, strain rrp6, hits give low values 0.994 | S. cerevisiae deletion strains, locus YOR061W, strain CKA2, hits give low values 1.04 | S. cerevisiae deletion strains, locus YOR069W, strain VPS5, hits give low values 1.03 | S. cerevisiae deletion strains, locus YOR070C, strain gyp1, hits give low values 0.996 | S. cerevisiae deletion strains, locus YOR080W, strain dia2, hits give low values 0.989 | S. cerevisiae deletion strains, locus YOR083W, strain WHI5, hits give low values 1.02 | S. cerevisiae deletion strains, locus YOR106W, strain vam3, hits give low values 1 | S. cerevisiae deletion strains, locus YOR136W, strain idh2, hits give low values 1.04 | S. cerevisiae deletion strains, locus YOR144C, strain elg1, hits give low values 1.04 | S. cerevisiae deletion strains, locus YOR184W, strain ser1, hits give low values 1.05 | S. cerevisiae deletion strains, locus YOR265W, strain rbl2, hits give low values 0.993 | S. cerevisiae deletion strains, locus YOR270C, strain vph1, hits give low values 1.01 | S. cerevisiae deletion strains, locus YOR290C, strain snf2, hits give low values 0.954 | S. cerevisiae deletion strains, locus YOR316C, strain cot1, hits give low values 1.05 | S. cerevisiae deletion strains, locus YPL051W, strain arl3, hits give low values 1 | S. cerevisiae deletion strains, locus YPL055C, strain LGE1, hits give low values 1.07 | S. cerevisiae deletion strains, locus YPL078C, strain atp4, hits give low values 1.01 | S. cerevisiae deletion strains, locus YPL106C, strain sse1, hits give low values 0.975 | S. cerevisiae deletion strains, locus YPL240C, strain hsp82, hits give low values 0.99 | S. cerevisiae deletion strains, locus YPR119W, strain clb2, hits give low values 1.04 | S. cerevisiae deletion strains, locus YPR141C, strain kar3, hits give low values 1.04 | S. cerevisiae deletion strains, locus YPR163C, strain tif3, hits give low values 1.05 | S. cerevisiae deletion strains, locus YPR167C, strain met16, hits give low values 1.07 | S. cerevisiae deletion strains, strain wtn01, hits give low values 1.04 | S. cerevisiae strains, strain wild type, hits give low values 1.04
